About 83,000 compounds went through this panel and 20% of them were active in at least one assay; those are over-represented in the sample as a whole.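 How to read the values: 0–100, growth inhibition (40 = 60% inhibited); 0, no net growth; -100 to 0, cell death (-40 = 40% of starting cells died; -100 = all dead).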 A number with no mark means an inactive call. Calls of active or inactive are those of the source. How the source made its calls: active means growth percent below 10; inactive means the rest.

The first assay has as its system HCC-2998 colon. Nature of the assay: NCI-60 one-dose screen, 48 h (100 = growth as untreated, 0 = no growth, -100 = all killed). The following applies: 10 µM unless noted.
Turning to `COc1cc2cc(Oc3ccc(NC(=O)Nc4ccc(Cl)c(C(F)(F)F)c4)cc3)c(C)nc2cc1OCCN1CCCCC1`, the growth is -38.6% (active).

On to `COc1ccc(/C=C2\SC(=O)N(CN3CCN(c4cc5c(cc4F)c(=O)c(C(=O)O)cn5C4CC4)CC3)C2=O)cc1`, for which the growth was 104%.

Take `CCCCC/C=C\C/C=C/CCCCCCCCNC(=O)Nc1ccc([N+](=O)[O-])cc1`: the growth was 95.3%.

As to `COc1ccc(/C=C/C(=O)N2CCC(O)CC2)cc1OC1CCCC1`, the growth is 111%.

Turning to `O=C(c1ccccc1)C(Br)C(Br)c1cccc([N+](=O)[O-])c1` (stereo not drawn), the growth was 89.5%.

Regarding `CCOC(=O)c1cnn(CC(O)c2ccc(F)cc2)c1NC(=O)Nc1ccccc1F` (stereo not drawn), the growth is 115%.

For `CC1CCCCN1S(=O)(=O)c1ccc(CN=C=S)cc1` (stereo not drawn), the growth was 103%.

`COc1ccc(OC)c(/C=C2\Oc3cc(O)ccc3C2=O)c1`: the growth was 99.3%.

As to `CCCCC1COc2cccc3c(SCC(=O)N(C)c4cccc5ccccc45)cc[n+]1c23` (stereo not drawn), the growth was 90.3%.

Consider `Brc1ccc(Br)nn1`, for which the growth was -53.5% (active).

For `Cn1c2ccccc2c2nn(Cc3ccccc3)c(=O)nc21`, the growth is 114%.

For `COc1ccc(/C=N/NC(=O)c2cnn3c2NC(c2ccccc2)C3)cc1OC1CCCC1` (stereo not drawn), the growth is 110%.

Consider `CCOC(=O)c1[nH]c2cc(Cl)ccc2c1[C@@H](C(=O)NC(C)(C)C)N(CC)C(=O)CCCCC#Cc1cccc2c1CN(C1CCC(=O)NC1=O)C2=O` (stereo partly drawn), for which the growth is 6.54% (active).

Consider `Nc1nc(N)c(N=Nc2c(Br)cc(S(N)(=O)=O)cc2Br)c(N)n1`, for which the growth was 100%.

Turning to `O=C1/C(=C/c2ccc([N+](=O)[O-])cc2)Oc2ccc(O)cc21`, the growth is 46%.

`COc1ccc(/C=N\N2CCOCC2)cc1OC1CCCC1`: the growth is 112%.

For the compound `O=C(Nc1ccccc1O)c1ccc(NS(=O)(=O)c2cccc3cccnc23)cc1`, the growth is 57.3%.

As to `COc1cc(/C=N/NC(=O)c2cnn3c2NC(c2ccccc2)C3)cc(OC)c1OC` (stereo not drawn), the growth was 91.2%.

As to `O=S(=O)(Nc1ccccc1Cl)c1ccc(-c2cnc(C3CC3)o2)cc1`, the growth is 39.9%.

For `Cn1c2c(cc(S(=O)(=O)c3ccccc3)c1=O)CCc1c-2cnn1-c1cccc(Cl)c1`, the growth is 111%.

Consider `Fc1c[c-]c(-c2ccccn2)c(F)c1.Fc1c[c-]c(-c2ccccn2)c(F)c1.[Cl][Pt+].[Cl][Pt+].c1ccc([PH+](C[PH+](c2ccccc2)c2ccccc2)c2ccccc2)cc1`, for which the growth is 22.4%.

`CCOC(=O)n1cc(C2=C(c3cn(C)c4ccccc34)COC2=O)c2ccccc21`: the growth is 16.5%.

For the compound `CSC1=CC(=O)c2ccccc2C1=O`, the growth is 107%.

`Cc1c(C(=O)Nc2nc(-c3ccccc3)cs2)nnn1-c1ccccc1Br`: the growth was 72.7% [50 µM].

In the case of `COc1ccc(/C=N/OCC(O)CNCc2ccccc2)cc1OC1CCCC1` (stereo not drawn), the growth was 110%.

Take `O=C(N/N=C/c1ccc(OC(F)F)c(OC2CCCC2)c1)c1cnn2c1NC(c1ccccc1)C2` (stereo not drawn): the growth was 111%.

Regarding `Nc1cc(Br)c(-c2nnc(CCC(=O)c3nc4ccccc4[nH]3)o2)c(Br)c1`, the growth is 78%.

`O=C1C2CC3C(CC2C(=O)[N]1[Sn]([c]1ccccc1)([c]1ccccc1)[c]1ccccc1)C1(Cl)C(Cl)=C(Cl)C3(Cl)C1(Cl)Cl` (stereo not drawn): the growth is -82.2% (active).

Turning to `COc1ccc(/C=C(\C#N)c2cc3ccccc3n2C)cc1`, the growth was 24.8%.

Consider `CC(C)(C)[Si](C)(C)OC1[C@@H](COC(=O)NC(=O)CCl)O[C@@H](n2cnc3c(N)ncnc32)[C@H]1O[Si](C)(C)C(C)(C)C` (stereo partly drawn), for which the growth was 56%.

In the case of `Cc1cccc2c(=O)c3c(sc12)c(NCCCN)nc1ccccc13`, the growth was -30.9% (active).

On to `COc1cc(Cn2cc(F)c(=O)[nH]c2=O)cc(OC)c1`, for which the growth is 114% [50 µM].

For the compound `Cc1nc2ccc(Cl)cc2n1C`, the growth was 111%.

`CCN1CCN(c2ccc(Nc3ncc4ccc5ncn(C(C)C)c5c4n3)nc2)CC1`: the growth is -4.57% (active).

As to `COc1ccc(/C=C2\Oc3cc(C)c(Cl)cc3C2=O)cc1OC`, the growth was 116%.

Consider `COc1ccc(-n2ncc3c2ccc2cc(S(=O)(=O)c4ccccc4)c(=O)n(C)c23)cc1`, for which the growth is 102%.

Turning to `NC(=O)c1cc(Cl)ccc1NC(=O)COc1ccccc1`, the growth was 83.1%.

With `Nc1ccccc1-c1n[nH]c(=O)[nH]c1=O`, the growth was 101%.

On to `Cn1c2ccccc2c2nn(C(=O)c3ccccc3)c(=O)nc21`, for which the growth is 107%.

For the next assay, the system named is KM12 colon. Described as above. The following applies: 10 µM unless noted.
As to `COc1cc2cc(Oc3ccc(NC(=O)Nc4ccc(Cl)c(C(F)(F)F)c4)cc3)c(C)nc2cc1OCCN1CCCCC1`, the growth was -79.6% (active).

As to `COc1ccc(/C=C2\SC(=O)N(CN3CCN(c4cc5c(cc4F)c(=O)c(C(=O)O)cn5C4CC4)CC3)C2=O)cc1`, the growth is 103%.

As to `CCCCC/C=C\C/C=C/CCCCCCCCNC(=O)Nc1ccc([N+](=O)[O-])cc1`, the growth is 23.9%.

Consider `COc1ccc(/C=C/C(=O)N2CCC(O)CC2)cc1OC1CCCC1`, for which the growth was 105%.

Regarding `O=C(c1ccccc1)C(Br)C(Br)c1cccc([N+](=O)[O-])c1` (stereo not drawn), the growth was 33.7%.

As for `CCOC(=O)c1cnn(CC(O)c2ccc(F)cc2)c1NC(=O)Nc1ccccc1F` (stereo not drawn), the growth is 94.3%.

In the case of `CC1CCCCN1S(=O)(=O)c1ccc(CN=C=S)cc1` (stereo not drawn), the growth is 22.2%.

In the case of `COc1ccc(OC)c(/C=C2\Oc3cc(O)ccc3C2=O)c1`, the growth was 108%.

Regarding `CCCCC1COc2cccc3c(SCC(=O)N(C)c4cccc5ccccc45)cc[n+]1c23` (stereo not drawn), the growth was 112%.

Consider `Brc1ccc(Br)nn1`, for which the growth is -50.7% (active).

With `Cn1c2ccccc2c2nn(Cc3ccccc3)c(=O)nc21`, the growth was 104%.

As to `COc1ccc(/C=N/NC(=O)c2cnn3c2NC(c2ccccc2)C3)cc1OC1CCCC1` (stereo not drawn), the growth is 81.3%.

For the compound `CCOC(=O)c1[nH]c2cc(Cl)ccc2c1[C@@H](C(=O)NC(C)(C)C)N(CC)C(=O)CCCCC#Cc1cccc2c1CN(C1CCC(=O)NC1=O)C2=O` (stereo partly drawn), the growth is 10.3%.

For the compound `Nc1nc(N)c(N=Nc2c(Br)cc(S(N)(=O)=O)cc2Br)c(N)n1`, the growth is 61.3%.

On to `O=C1/C(=C/c2ccc([N+](=O)[O-])cc2)Oc2ccc(O)cc21`, for which the growth is 102%.

In the case of `COc1ccc(/C=N\N2CCOCC2)cc1OC1CCCC1`, the growth was 106%.

As to `O=C(Nc1ccccc1O)c1ccc(NS(=O)(=O)c2cccc3cccnc23)cc1`, the growth is 74.8%.

For the compound `COc1cc(/C=N/NC(=O)c2cnn3c2NC(c2ccccc2)C3)cc(OC)c1OC` (stereo not drawn), the growth was 30.6%.

`O=S(=O)(Nc1ccccc1Cl)c1ccc(-c2cnc(C3CC3)o2)cc1`: the growth was 20.5%.

Consider `Cn1c2c(cc(S(=O)(=O)c3ccccc3)c1=O)CCc1c-2cnn1-c1cccc(Cl)c1`, for which the growth is 101%.

Turning to `Fc1c[c-]c(-c2ccccn2)c(F)c1.Fc1c[c-]c(-c2ccccn2)c(F)c1.[Cl][Pt+].[Cl][Pt+].c1ccc([PH+](C[PH+](c2ccccc2)c2ccccc2)c2ccccc2)cc1`, the growth is 12.3%.

For `CCOC(=O)n1cc(C2=C(c3cn(C)c4ccccc34)COC2=O)c2ccccc21`, the growth was 2.55% (active).

As to `CSC1=CC(=O)c2ccccc2C1=O`, the growth is 71.9%.

For the compound `Cc1c(C(=O)Nc2nc(-c3ccccc3)cs2)nnn1-c1ccccc1Br`, the growth is 36.3% [50 µM].

Turning to `COc1ccc(/C=N/OCC(O)CNCc2ccccc2)cc1OC1CCCC1` (stereo not drawn), the growth was 104%.

Regarding `O=C(N/N=C/c1ccc(OC(F)F)c(OC2CCCC2)c1)c1cnn2c1NC(c1ccccc1)C2` (stereo not drawn), the growth was 54.8%.

`Nc1cc(Br)c(-c2nnc(CCC(=O)c3nc4ccccc4[nH]3)o2)c(Br)c1`: the growth was 69%.

Regarding `O=C1C2CC3C(CC2C(=O)[N]1[Sn]([c]1ccccc1)([c]1ccccc1)[c]1ccccc1)C1(Cl)C(Cl)=C(Cl)C3(Cl)C1(Cl)Cl` (stereo not drawn), the growth was -91.3% (active).

On to `COc1ccc(/C=C(\C#N)c2cc3ccccc3n2C)cc1`, for which the growth was 16.8%.

Consider `CC(C)(C)[Si](C)(C)OC1[C@@H](COC(=O)NC(=O)CCl)O[C@@H](n2cnc3c(N)ncnc32)[C@H]1O[Si](C)(C)C(C)(C)C` (stereo partly drawn), for which the growth is 19.9%.

On to `Cc1cccc2c(=O)c3c(sc12)c(NCCCN)nc1ccccc13`, for which the growth is -64.4% (active).

In the case of `COc1cc(Cn2cc(F)c(=O)[nH]c2=O)cc(OC)c1`, the growth was 108% [50 µM].

For the compound `Cc1nc2ccc(Cl)cc2n1C`, the growth was 104%.

Take `CCN1CCN(c2ccc(Nc3ncc4ccc5ncn(C(C)C)c5c4n3)nc2)CC1`: the growth is -16.9% (active).

Consider `COc1ccc(/C=C2\Oc3cc(C)c(Cl)cc3C2=O)cc1OC`, for which the growth was 100%.

With `COc1ccc(-n2ncc3c2ccc2cc(S(=O)(=O)c4ccccc4)c(=O)n(C)c23)cc1`, the growth was 88.8%.

Regarding `NC(=O)c1cc(Cl)ccc1NC(=O)COc1ccccc1`, the growth is 38.3%.

Consider `Nc1ccccc1-c1n[nH]c(=O)[nH]c1=O`, for which the growth was 107%.

For the compound `Cn1c2ccccc2c2nn(C(=O)c3ccccc3)c(=O)nc21`, the growth was 106%.

For the origin of these results see PubChem BioAssay (NCI).
